# Experimental data: ChEMBL document CHEMBL4513216, “Probing the Open Global Health Chemical Diversity Library for Multistage-Active Starting Points for Next-Generation Antimalarials” (ACS Infect Dis, 2020)
# The whole screen tested about 68,000 compounds, of which about 2,700 (4%) showed an effect of 50% or more. What follows is part of a selection rich in strong results, with near analogues and random picks from the rest.
# System: Plasmodium berghei
# Test: Screen against P. berghei liver stage (PbLuc), transformed with Luciferase, at 2uM
# Format: functional, HepG2
# Conditions: tested at 2 uM
row,SMILES,INHIBITION
1,COCCO[C@H]1CCN(C(=O)c2cnoc2C)[C@H]1Cc1cnn(C)c1,63.06%
2,Cc1noc(C)c1CCC(=O)N1CCN(CCn2cncn2)CC1,33.75%
3,Cn1ccnc1SCC(=O)NCCC1CCCO1 (configuration not stated),-38.4%
4,Cn1cc(CNCCNc2ncc(Cl)cc2Cl)cn1,-12.84%
5,COC(=O)C1CN(CC(=O)Nc2cccc(OC)c2)c2ccccc21 (configuration not stated),43.88%
6,c1csc(-c2noc(CCCNC3CCc4ncnn4C3)n2)c1 (configuration not stated),-15.69%
7,Cc1cnn(CC2CCCCN2C(=O)c2csc(C)n2)c1 (configuration not stated),53.58%
8,CCS(=O)(=O)N1C[C@H]2CC[C@](O)(c3ccc(C)cc3)[C@H]2C1,38.23%
9,O=C(NCCN1CCCC1)Nc1cc(C(=O)N2CCOCC2)ccc1Cl,19.81%
10,N#Cc1nc(COc2ccc3c(c2)OCO3)oc1NC1CCCCC1,66.74%
11,Cn1ccc(C(=O)Nc2cccc(-c3ccc4c(c3)CCO4)n2)cc1=O,-17.18%
12,COc1ccc(C)cc1NC(=O)Cn1nc(C)c(C#N)c1N,5.32%
13,COc1ccsc1C(=O)Nc1cc(CN2CCOCC2)ccc1C,37.63%
14,COc1cc2cc(C(=O)NCC(=O)O)n(C)c2c(OC)c1OC,16.47%
15,COc1ccnc(N2CCN(Cc3ncc(C(C)(C)C)o3)CC2)n1,2.67%
16,CC(C)C(CNCc1cccc2c1OCO2)N1CCOCC1 (configuration not stated),21.72%
17,CC(=O)NCCC1CCCCN1S(=O)(=O)c1cccc(F)c1 (configuration not stated),50.91%
18,COc1cccc(-n2nnc(C(=O)N3CCOC(C)C3)c2C)c1 (configuration not stated),32.64%
19,Cn1ncc2c1C(COCC1CC1)CN(S(C)(=O)=O)C2 (configuration not stated),51.72%
20,CN(C)C[C@@H]1C[C@@H]2CN(C(=O)Cc3cccs3)CC[C@@H]2N1C,54.01%
21,CC(Cn1cncn1)NCc1nncn1C1CCCCC1 (configuration not stated),-28.93%
22,COc1ccc(OC)c(CN2CCC(c3cc(O)nc(C)n3)C2)c1 (configuration not stated),-111.32%

row,SMILES,INHIBITION
1,CCn1cnnc1CNC(=O)N1CCOCC1,27.31%
2,CC(C)Oc1ncc(C(=O)N2CCc3ccc(O)cc3C2)cc1Cl,11.33%
3,Cc1cc(C2CCC2)nc(N2CCC3(CCCNC3=O)C2)n1 (configuration not stated),4.74%
4,COc1ccc(Oc2ncccc2C(F)(F)F)cc1CN1CCCC1,20%
5,CNC(=O)[C@@H]1COC[C@H]2CN(C(=O)c3cccc(OC)c3)C[C@H]21,11.6%
6,O=C(c1cnc(-c2ccccn2)s1)N1CCCC(n2cccn2)C1 (configuration not stated),51.94%
7,O=C(c1ccccn1)N1C[C@H]2CC[C@@H](C1)N(C(=O)CCN1CCCC1)C2,-49.63%
8,CN(Cc1ccccn1)C1CC2(CCN(Cc3ccccn3)CC2)C1,34.48%
9,Cc1cc(CN2CC[C@H]3C[C@H](C(=O)N4CCC(C)CC4)O[C@H]3C2)no1,34.88%
10,COc1ccccc1C(C)CC(=O)N1CCCS1(=O)=O (configuration not stated),-29.82%
11,Cc1ccc(OCC(C)NS(C)(=O)=O)cc1 (configuration not stated),41.84%
12,CN1CC2(CCN(C(=O)CCc3nc4cccnc4n3C)C2)OC1=O (configuration not stated),-31.03%
13,CC(C)CCS(=O)(=O)N1CCCC(c2nncn2C(C)C)C1 (configuration not stated),-108.93%
14,CC(=O)N(C)c1nc(CN2CCCC2Cn2nc(C)cc2C)cs1 (configuration not stated),-43.47%
15,CN1CCN(Cc2cn3c(n2)CN(Cc2ccncc2)CC3)CC1,51.26%
16,CNS(=O)(=O)Cc1ccc(CNC(=O)c2cccc(C)n2)cc1,65.77%
17,N#Cc1cc2n(n1)CCN(C(=O)CCc1c[nH]c3ccccc13)C2,76.29%
18,CC(C)c1noc(CN2CCOCC2C)n1 (configuration not stated),27.86%
19,C[S+]([O-])c1nncn1CC(=O)c1ccc(Br)cc1 (configuration not stated),-59.71%
20,Cc1nc(-c2cnn(C)c2)sc1C(=O)NCc1cccc(CN(C)C)c1,-6.4%
21,Cc1cccc(N2CCN(CCC(=O)NCc3cnc(C)cn3)CC2)c1,-39.01%
22,CCn1cc(CNC(=O)c2nn(CC)cc2Br)cn1,-26.13%

row,SMILES,INHIBITION
1,Cc1cc(NC(=O)Cn2nc(C)c(C#N)c2N)ccc1Br,55.86%
2,CCc1nnc2n1CCN(C(=O)c1cc3cc(C)ccc3[nH]1)C2,37.68%
3,O=C(C1CCOCC1)N1C[C@H](OCc2cccnc2)[C@H]2COC[C@H]21,26.19%
4,Cn1ccc(C(=O)NCc2ccc(N3CCOCC3)nc2)cc1=O,52.17%
5,Cc1cccc2nc(CN3CCCC3Cn3cccn3)cn12 (configuration not stated),19.71%
6,CN1CCOC(CNCC(=O)NCCc2ccc(F)cc2)C1 (configuration not stated),-8.14%
7,O=C1[C@H]2CN(Cc3ccc(F)cc3)C[C@H]2CN1c1cncnc1,-20.89%
8,Cc1cccc(CN(Cc2ccc(C)o2)C2CC(C)(C)NC(C)(C)C2)n1,29.73%
9,O=C(NCCCOCC1CCCO1)c1cccnc1N1CCOCC1 (configuration not stated),10.49%
10,NC(=O)N1CCC2(CC1)CN(c1ccsc1)C(=O)CO2,-12.73%
11,CC1c2ncc(CNC(=O)C3CC3)n2CCN1CC1CCC1 (configuration not stated),35.07%
12,O=C(CC1=CCCCC1)N1CCC(Cn2cc(CCO)nn2)CC1,-8.21%
13,COc1ccccc1-c1cc(NC(=O)CCS(=O)(=O)C2CCCC2)[nH]n1,-43.66%
14,Cc1cnn(CC2CCCN2Cc2cc(C)no2)c1 (configuration not stated),-4.43%
15,Cc1nnc([C@@]23CCO[C@@H]2CCN(S(=O)(=O)c2cccnc2)C3)o1,38.17%
16,c1cnc(-c2nc(CN3CCCC(N4CCCC4)C3)cs2)nc1 (configuration not stated),-44.96%
17,COc1cc(C)nc(N2CCN(C(=O)COCC(F)(F)F)CC2)n1,51.21%
18,COc1ccc(CN2CC[C@H](O)[C@@H]2Cc2cnn(C)c2)cc1,-10.92%
19,CC(C)(C)C(=O)NS(=O)(=O)c1ccc(C#N)c(C(F)(F)F)c1,1.52%
20,Cc1cc(CN(C)C2CCCN(Cc3noc(C4CC4)n3)C2)no1 (configuration not stated),28.65%
21,COc1c(CNC2CCCc3ccccc32)c(C(C)C)nn1C (configuration not stated),69.22%
22,C[C@H](c1ccc(F)cc1)n1c(C2CCN(C)CC2)n[nH]c1=O,72.05%

row,SMILES,INHIBITION
1,O=C(Nc1ccccc1C(=O)NCCN1CCOCC1)c1ccco1,-4.93%
2,Cc1c(C(C)NC2CSCCSC2)cnn1-c1ccc(F)cc1F (configuration not stated),81.59%
3,CCc1noc(C(C)N2CCN(Cc3cnc(C)cn3)CC2)n1 (configuration not stated),-1.29%
4,Cc1cc(CNC(=O)N2CCN(Cc3ccccc3)C[C@H]2C)on1,-4.53%
5,Clc1ccccc1C1CN(CCc2ccncc2)CCO1 (configuration not stated),-35.92%
6,Cc1ccc(C(C)NC(=O)N2CCCN(CC(F)F)CC2)s1 (configuration not stated),9.27%
7,Cc1cc(C)c2c(N(C)CC3COCCO3)ncnc2n1 (configuration not stated),55.7%
8,Cc1cnc(N2CCC3(CCN(CC4CCCC4)C3=O)CC2)nc1,45.28%
9,Cn1cc(Cl)cc1C(=O)N1CCCN(Cc2ccccc2)CC1,-7.88%
10,Cc1ccc(S(=O)(=O)N2CCC(N3CCCCC3)CC2)cc1C,-25.62%
11,Cn1cc(C(=O)N[C@@H]2CN(Cc3ccoc3)[C@@H]3CCCO[C@@H]32)cn1,-6.61%
12,N#Cc1cccc(N2CC3(CCN(C(=O)c4cccnc4)C3)CC2=O)c1 (configuration not stated),11.72%
13,Cc1ccc(CNC2CC3(CCN(CCO)CC3)c3ccccc32)s1 (configuration not stated),47.05%
14,O=C(NC1CCN(c2ccccc2OC(F)F)C1)c1c[nH]nn1 (configuration not stated),31.3%
15,Cc1nnc(CN2CCOC(c3ccc(Cl)cc3)C2)o1 (configuration not stated),57.75%
16,O=C(NCC1(O)CCC1)NC(c1cc(F)ccc1F)C1CC1 (configuration not stated),-5.74%
17,Cn1ccc(C(=O)N2CCCC2c2cc[nH]n2)n1 (configuration not stated),16.43%
18,O=C1CC(c2ccncc2)C2(CCN(CC3CC3)CC2)N1 (configuration not stated),22.2%
19,O=C(Nc1ccccn1)N(CCO)Cc1ccsc1,58.49%
20,O=C([C@H]1C[C@H]2OCC[C@H]2N(C(=O)c2cnccn2)C1)N1CCCCO1,-1.69%
21,O=C1NCC2(CCCN(C(=O)c3ccc4c(c3)CCCO4)CC2)O1 (configuration not stated),26.74%
22,Cc1noc(C)c1-c1cncc(C2CCCN2Cc2cc[nH]n2)n1 (configuration not stated),46.98%

row,SMILES,INHIBITION
1,CCc1ncc(C(=O)NCCNc2ccncc2)s1,-23%
2,N#Cc1cccc(N2CCC3(CCC(=O)N(CC4CCCO4)C3)CC2)n1 (configuration not stated),-41.11%
3,CC(C)c1nccn1CCCNC(=O)c1ccc(-c2cncnc2)nc1,27.84%
4,Cn1cccc1CN(C(=O)CC(CC(=O)O)c1cccs1)C1CC1 (configuration not stated),81.52%
5,Cc1csc(C(=O)N2CCC3(CC(N(C)c4ccncn4)C3)C2)c1 (configuration not stated),-18.68%
6,Cc1nc(CCCNC(=O)C2CC(=O)N(C3CC3)C2)sc1C (configuration not stated),-52.42%
7,COc1ccc(CS(=O)(=O)CC(=O)NCc2ccccc2F)cc1F,6.13%
8,O=C1NCCCc2c1oc1ccc(O)c(CN3CCOCC3)c21,10.49%
9,Cc1noc(CCNS(=O)(=O)N2CCCC2c2ccco2)n1 (configuration not stated),51.76%
10,Cc1nc(N2CCN(S(C)(=O)=O)CC2)cc(-n2cnc(C)c2C)n1,43.32%
11,CC(Cn1cc(Br)cn1)C(=O)Nc1ccc(Br)cn1 (configuration not stated),-84.37%
12,Cc1oc(C(=O)O)cc1S(=O)(=O)Nc1cccc(-n2nccc2C)c1,37.15%
13,CC(=O)NC[C@H]1C[C@@H]2CCN1C[C@@H]2c1cc(-c2cccs2)nn1C,35.89%
14,Cc1ccc(CS(=O)(=O)Cc2nc(N)nc(N(C)C)n2)cc1,-44.8%
15,O=C1NCCCC12CCN(c1nc3c(c(C(F)(F)F)n1)CCCC3)C2 (configuration not stated),1.42%
16,COC(=O)CNC(=O)c1scnc1C,-7.24%
17,Cc1nnn2c1COC(CNC(=O)c1cccn1C)C2 (configuration not stated),42.4%
18,Cc1cccc(NCCNc2ccc(C#N)cn2)n1,60.79%
19,Cc1ccc(C(CNCc2cccc3c2OCO3)N2CCOCC2)o1 (configuration not stated),71.53%
